Consider 30 compounds from the supplement of paper PMC13380429.

Structures are written as SMILES.

Test [1] relates to Vero E6 infected with SARS-CoV-2. Description: morphology score (similarity to uninfected cells); higher = more like uninfected cells. The following applies: 24 h.
For test [2] the test system is unchanged. Description: SARS-CoV-2 infection rate relative to infected DMSO; higher = more infection, active = 60 or less. Conditions: 24 h.

Compound `NCC(=O)N[C@@H](CCC(N)=O)C(=O)O` (10 µM) registered a morphology score in test [1] of 0.0903. Further, the SARS-CoV-2 infection rate in test [2] was 108% (inactive).
In turn, `C[C@H](N)C(=O)N[C@@]1(C(=O)O)C[C@@H](Sc2nnc[nH]2)[C@H]2[C@H](C(=O)O)[C@H]21` (10 µM) came in with a morphology score in test [1] of -0.0396. For the same compound, in test [2], the SARS-CoV-2 infection rate was 114% (inactive).
Taken in the same sequence, the figures for `CCOP(=S)(OCC)Oc1ccc2c(C)c(Cl)c(=O)oc2c1` [coumophos] (10 µM) were -0.0715 and 110% (inactive).
`Cc1cc(C)cc(C(=O)N(C)[C@H](Cc2ccc(-c3ccccc3)cc2)C(=O)N[C@@H](Cc2c[nH]c3ccccc23)C(=O)O)c1` (10 µM) came in with a morphology score in test [1] of 0.0271. Further, the SARS-CoV-2 infection rate in test [2] was 95% (inactive).
`CN[C@H]1CC[C@@H](c2ccc(Cl)c(Cl)c2)c2ccccc21` (0.833333 µM): the morphology score in test [1] came out at 0.143. Further, in test [2], the SARS-CoV-2 infection rate was 89.5% (inactive).
Compound `O=[N+]([O-])c1ccc2c(c1)S(=O)(=O)C=C2` [stattic] (0.833333 µM) displayed a morphology score in test [1] of 0.148. Besides, the SARS-CoV-2 infection rate in test [2] was 100% (inactive).
In the case of `CC(OC(=O)NCC1(CC(=O)O)CCCCC1)OC(=O)C(C)C` (stereo not given) [gabapentin-enacarbil] (10 µM), the morphology score in test [1] was -0.0175. Moreover, the SARS-CoV-2 infection rate in test [2] is 112% (inactive).
As to `O=C1NC(=O)[C@@]2(CCOc3ccc(F)cc32)N1` [sorbinil] (10 µM), the morphology score in test [1] is 0.139. In test [2], the SARS-CoV-2 infection rate was 98% (inactive).
For the compound `Cc1nc(C)c(Cl)c(O)c1Cl` [clopidol] (10 µM), the morphology score in test [1] was -0.0297. In addition, the SARS-CoV-2 infection rate in test [2] was 108% (inactive).
`CCCCCCC[N+](CC)(CC)CCCCc1ccc(Cl)cc1` [clofilium] (10 µM): the morphology score in test [1] was 0.0344. Further, the SARS-CoV-2 infection rate in test [2] was 118% (inactive).
Take `COc1ccc(NC(=O)c2ccc(-c3ccc(-c4noc(C)n4)cc3C)cc2)cc1N1CCN(C)CC1` (0.833333 µM): in test [1], the morphology score was determined as 0.0674. Moreover, the SARS-CoV-2 infection rate in test [2] was 102% (inactive).
In the case of `CCCCCCCCCCCCC[N+](C)(C)Cc1ccccc1` [benzalkonium] (10 µM), the morphology score in test [1] was 0.0369. In addition, in test [2], the SARS-CoV-2 infection rate was 105% (inactive).
In turn, `CO[C@H]1C[C@H](O[C@H]2CC[C@@]3(C)[C@H](CC[C@@H]4[C@@H]3CC[C@]3(C)[C@@H](C5=CC(=O)OC5)[C@@H](OC(C)=O)C[C@]43O)C2)O[C@@H](C)[C@@H]1O` [oleandrin] (0.833333 µM) displayed a morphology score in test [1] of -0.173. For the same compound, the SARS-CoV-2 infection rate in test [2] is 118% (inactive).
Take `O=C(c1cc2ccccc2o1)N1CCN(Cc2ccccc2)CC1` [befuraline] (10 µM): the morphology score in test [1] is -0.00895. Further, in test [2], the SARS-CoV-2 infection rate was 106% (inactive).
Consider `COc1ccccc1OCC(O)CO` (stereo not given) [guaifenesin] (10 µM), for which the morphology score in test [1] was -0.044. Moreover, in test [2], the SARS-CoV-2 infection rate is 112% (inactive).
In test [1], `CC(=O)N1N=C(c2ccc(N)cc2)c2cc3c(cc2C[C@H]1C)OCO3` [talampanel] (10 µM) came in with a morphology score of -0.0668. Further, the SARS-CoV-2 infection rate in test [2] is 104% (inactive).
With `CCC/C=C1\OC(=O)C2=C1CCC=C2` [ligustilide] (10 µM), the morphology score in test [1] amounted to 0.0279. Moreover, the SARS-CoV-2 infection rate in test [2] was 108% (inactive).
In test [1], `O=C(Nc1ccc(OC(F)(F)F)cc1)c1sccc1NCc1ccnc2ccccc12` (10 µM) had a morphology score of 0.0678. Also, in test [2], the SARS-CoV-2 infection rate was 90% (inactive).
Taken in the same sequence, the figures for `CO[C@H]1CC=C2CCN3CCC4=C(CC(=O)OC4)[C@]23C1` (10 µM) were 0.059 and 106% (inactive).
In test [1], `CC(=O)NC1N=C(c2ccccc2)c2ccccc2NC1=O` (stereo not given) (10 µM) had a morphology score of 0.189. In test [2], the SARS-CoV-2 infection rate was 105% (inactive).
With `CCOc1cc(C(C)(C)C)ccc1C1=N[C@@](C)(c2ccc(Cl)cc2)[C@@](C)(c2ccc(Cl)cc2)N1C(=O)N1CCN(CCCS(C)(=O)=O)CC1` (10 µM), the morphology score in test [1] is -0.0507. In test [2], the SARS-CoV-2 infection rate was 104% (inactive).
On to `NC(=O)NCCC[C@H](N)C(=O)O` [L-citrulline] (10 µM), for which the morphology score in test [1] amounted to 0.035. Besides, the SARS-CoV-2 infection rate in test [2] was 112% (inactive).
On the same counts, the results for `CC(C)=CCC/C(C)=C/CC/C(C)=C/CCC(=O)OC/C=C(\C)CCC=C(C)C` [geranyl-farnesylacetate] (10 µM) are -0.0168 and 99% (inactive).
On to `O=C(O)c1ccc(N2C(=O)/C(=C/c3ccc(-c4ccc([N+](=O)[O-])cc4)o3)C=C2c2ccccc2)cc1` (10 µM), for which, in test [1], the morphology score came to 0.184. In test [2], the SARS-CoV-2 infection rate is 93% (inactive).
Taken in the same sequence, the figures for `COc1ccc(CCN2CCN(CCCc3ccccc3)CC2)cc1OC` [cutamesine] (10 µM) were -0.0482 and 106% (inactive).
Taken in the same sequence, the figures for `CCc1c2c(nc3ccc(O)cc13)-c1cc3c(c(=O)n1C2)COC(=O)[C@]3(O)CC` (0.833333 µM) were -0.131 and 116% (inactive).
In test [1], `COc1ccc(Cl)cc1C(=O)NCCc1ccc(C(=O)O)cc1` [meglitinide] (10 µM) showed a morphology score of 0.13. The SARS-CoV-2 infection rate in test [2] was 102% (inactive).
In turn, `CCCN(CCC)C(=O)C1=Cc2ccc(-c3ccc(C(=O)N4CCCC4)cc3)cc2N=C(N)C1` [motolimod] (10 µM) yielded a morphology score in test [1] of 0.14. For the same compound, in test [2], the SARS-CoV-2 infection rate was 93% (inactive).
Turning to `COCCN1CCC(C(=O)NO)(S(=O)(=O)c2ccc(Oc3ccc(OC(F)(F)F)cc3)cc2)CC1` (10 µM), the morphology score in test [1] amounted to 0.0474. Besides, in test [2], the SARS-CoV-2 infection rate is 110% (inactive).
In test [1], `N=C(N)c1ccc(OCCCCCOc2ccc(C(=N)N)cc2)cc1` [pentamidine] (10 µM) returned a morphology score of 0.104. In addition, the SARS-CoV-2 infection rate in test [2] is 109% (inactive).
